Our source for the Potency values is PubChem BioAssay AID1508645 (National Center for Advancing Translational Sciences (NCATS), 2021).

Records with an inconclusive call do not appear. Entries that show only a call come without a potency. Active and inactive are the calls of the source. Calls follow the shape of the dose curve; as a rule, active = well fitted cell-killing curve with a large enough effect; inconclusive = small, poorly fitted or top-dose-only effect, or effect the other way; inactive = no such curve, though single readings can be large or run the other way.

A short description of the assay: Cell viability assay in S16 Pmp22-HiBiT cells. The conditions noted are these: S16 Schwann Pmp22-HiBiT viability, CellTiter-Glo, 24 h; series mostly up to 27.9 µM. An excerpt: Assay Provider: Jim Inglese Ph.D. National Center for Advancing Translational Science, National Institutes of Health, Rockville, MD CMT is a heterogeneous group of neurological disorders that affect approximately 1 in 2,500 people. In particular, the most common form of CMT, CMT1A is genetically linked to the duplication of the PMP22 gene which leads to Schwann cell overexpression, thus manifesting itself as a typical case of dose-sensitive diseases. To identify small molecule compounds that can mediate the expression of PMP22 we developed a phenotypic assay screening strategy by utilizing genome editing techniques to construct Schwann cell lines containing novel reporter technology to monitor the transcriptional or translational regulation of PMP22. For high sensitivity we use a bioluminescent reporter system embedded in the 3' UTR of the PMP22 gene (S16(c9) Pmp22-F2sN) to identify compounds that inhibit gene expression. […] We can further discriminate the effect of all transcriptionally active molecules on PMP22 translation or stability with an assay that incorporates a short NLuc peptide (HiBiT) at the C-terminus of expressed PMP22 (S16(f8) PMP22-HiBiT) allowing alpha complementation and luminescence detection of membrane-associated PMP22 protein. These assays were screened against the NCATS Sytravon Library Collection. Miniaturization of these assays to 1536-well plate format for quantitative high throughput screening (qHTS) yielded rich data sets immediately from the qHTS assay (S16(c9) Pmp22-F2sN), when compared with data from a cell viability assay (Cell TiterGlo) to identify compounds that decreased the output signals through cellular toxicity to streamline the selection process of actives for subsequent characterization using the HiBiT assay (S16(f8) PMP22-HiBiT).
Cell viability assay in S16 Pmp22-HiBiT cells PROTOCOL TABLE (format as described by Inglese J, Shamu CE and Guy RK. 2007) SEQUENCE No. (e.g., 1, 2, 3, etc.); PARAMETER (e.g., Cells, Incubation, Reagent, etc.); VALUE and DESCRIPTION. 1. Cells. Add 500-1,000 cells in 4 uL in growth media (DMEM High Glucose, No Phenol Red media + 10% heat-inactivated FBS + 1% Pen/Strep supplemented media) per well into Greiner 1536-well white/solid bottom high base, TC-treated plates. 2. Compounds. Library compounds and controls added at 23nL per well, transferred by Pin Tool. 3. Incubation. Incubate plates at 37C, 5% CO2, 95% RH for 24 h. 4. Reagent. Add 3uL CellTiter-Glo per well of Greiner 1536-well plates. 5. Incubation. Incubate plates at room temperature for 15 min., protect from light. 6. Detector. Luminescence measured using CCD-based camera (Viewlux). NOTES (numbers refer to Sequence numbers above; values are from representative experiments) 6. Luminescence Read: Clear filter; Exposure = 1 sec, Gain = High, Speed = Slow, Binning = 2X REFERENCES: 1. Inglese J, Shamu CE and Guy RK, Reporting data from high throughput screening of small molecule libraries, Nature Chemical Biology, 2007, 3(8): 438-441. doi.org/10.1038/nchembio0807-438 2. Yasgar A, Shinn P, Jadhav A, Auld DS, Michael S, Zheng W, Austin CP, Inglese J and Simeonov A, Compound Management for Quantitative High-Throughput Screening. J. Assoc. Lab. Auto., 2008, 13: 79-89. doi: 10.1016/j.jala.2007.12.004
Take `CCOC(=O)c1c(NC(=O)c2nc(S(C)(=O)=O)ncc2Cl)sc(C(C)=O)c1C`: the Potency was 6.45 µM (active).

Consider `COCCCNC(=O)c1ccc(-n2c(-c3ccccc3)cc3c2CCC(C)C3)cc1` (centres undefined), for which the Potency result was “inactive”. In the case of `Cc1ccc(C)c(NC(=O)Cn2c(=O)n(Cc3ccc4c(c3)OCO4)c(=O)c3ccc(C(=O)NC4CCCCC4)cc32)c1`, the Potency result was “inactive”. With `CCC(=O)C1=C(c2cccc([N+](=O)[O-])c2)N(C(=O)CC)n2c(nnc2-c2ccccc2)S1` the entry was “inactive”.
